From the supplement of paper PMC10849652
About 7,900 targets were measured; listed, in parts, are those with a hit and a random draw of the rest. About 0.6% of all pairs of compound and target were hits.

Assays:
Assay in all cases: log2 fold change, soluble protein after heating vs DMSO (PISA); higher = thermal stabilisation; K562 cells, 10 uM, 30 min; active = over 0.2 and 3.5 SD of the protein, either way, in both replicates (recomputed)
[1] = compound: CS(=O)(=O)c1ccc(-c2cnc(N)c(C(=O)Nc3ccccc3)n2)cc1
In short: (§1)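 K562 cells (2×10^6 cells/mL) were treated with 10 μM compound for 30 min, and aliquots were heated for 3 min over 48°C-58°C. Pooled aliquots were extracted in PBS with 0.5% NP-40 at 4°C, and the supernatant after 21,000xg for 90 min was measured by TMTpro 16plex LC-MS/MS with channel sums equalised. Reported thermal stability, relative to control samples and from duplicates, is a log2 fold change.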

crizotinib = compound: C[C@@H](Oc1cc(-c2cnn(C3CCNCC3)c2)cnc1N)c1c(Cl)ccc(F)c1Cl [crizotinib]
In short: as §1

[2] = compound: C[C@@H]1COCCN1C2=NC(=NC(=C2)C3(CC3)S(=O)(=O)C)C4=C5C=CNC5=CC=C4
In short: as §1

[3] = compound: C[C@H](C1=CC=C(C=C1)C(=O)NC2=C3C=CNC3=NC=C2)N
In short: as §1

duvelisib = compound: C[C@H](Nc1ncnc2nc[nH]c12)c1cc2cccc(Cl)c2c(=O)n1-c1ccccc1 [duvelisib]
In short: as §1

gandotinib = compound: Cc1cc(Nc2cc(CN3CCOCC3)c3nc(C)c(Cc4ccc(Cl)cc4F)n3n2)n[nH]1 [gandotinib]
In short: as §1

tozasertib = compound: Cc1cc(Nc2cc(N3CCN(C)CC3)nc(Sc3ccc(NC(=O)C4CC4)cc3)n2)n[nH]1 [tozasertib]
In short: as §1

[4] = compound: Cc1cc(SCc2sc(-c3ccc(C(F)(F)F)cc3)nc2C)ccc1OCC(=O)O
In short: as §1

doramapimod = compound: Cc1ccc(-n2nc(C(C)(C)C)cc2NC(=O)Nc2ccc(OCCN3CCOCC3)c3ccccc23)cc1 [doramapimod]
In short: as §1

ispinesib = compound: Cc1ccc(C(=O)N(CCCN)[C@@H](c2nc3cc(Cl)ccc3c(=O)n2Cc2ccccc2)C(C)C)cc1 [ispinesib]
In short: as §1

Measured: log2 fold change

C9orf64 (UniProt Q5T6V5)
inactive: [1] 0.049 | crizotinib -0.329 | [2] 0.091 | [3] 0 | duvelisib 0.096 | gandotinib -0.128 | tozasertib -0.012 | [4] 0.097 | doramapimod -0.005 | ispinesib -0.207

CDC42BPB (UniProt Q9Y5S2)
inactive: [1] 0.068 | crizotinib 0.056 | [2] -0.031 | [3] -0.149 | duvelisib 0.012 | gandotinib 0.029 | tozasertib 0.112 | [4] 0.005 | doramapimod 0.01 | ispinesib -0.148

CDK9 isoform 2 (UniProt P50750)
Sequence of UniProt P50750 (P50750 whole entry, looked up): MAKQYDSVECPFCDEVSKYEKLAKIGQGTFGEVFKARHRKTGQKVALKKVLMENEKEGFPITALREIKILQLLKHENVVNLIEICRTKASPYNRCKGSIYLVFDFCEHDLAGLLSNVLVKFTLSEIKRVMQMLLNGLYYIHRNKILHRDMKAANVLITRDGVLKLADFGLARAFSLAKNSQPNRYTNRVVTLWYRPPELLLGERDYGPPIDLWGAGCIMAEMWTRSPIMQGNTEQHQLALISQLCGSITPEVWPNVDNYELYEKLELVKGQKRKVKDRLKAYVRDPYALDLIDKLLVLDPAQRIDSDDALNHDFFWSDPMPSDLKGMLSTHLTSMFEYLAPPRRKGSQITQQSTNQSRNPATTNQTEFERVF
inactive: [1] -0.017 | crizotinib -0.103 | [2] -0.075 | [3] 0.189 | duvelisib -0.076 | gandotinib -0.054 | tozasertib -0.031 | [4] 0.03 | doramapimod 0.066 | ispinesib -0.013

COPS8 (UniProt Q99627)
inactive: [1] -0.017 | crizotinib 0.07 | [2] 0.13 | [3] -0.148 | duvelisib 0.096 | gandotinib 0.048 | tozasertib 0.028 | [4] 0.054 | doramapimod 0.107 | ispinesib 0.05

CSE1L (UniProt P55060)
Sequence of UniProt P55060 (P55060 whole entry, looked up): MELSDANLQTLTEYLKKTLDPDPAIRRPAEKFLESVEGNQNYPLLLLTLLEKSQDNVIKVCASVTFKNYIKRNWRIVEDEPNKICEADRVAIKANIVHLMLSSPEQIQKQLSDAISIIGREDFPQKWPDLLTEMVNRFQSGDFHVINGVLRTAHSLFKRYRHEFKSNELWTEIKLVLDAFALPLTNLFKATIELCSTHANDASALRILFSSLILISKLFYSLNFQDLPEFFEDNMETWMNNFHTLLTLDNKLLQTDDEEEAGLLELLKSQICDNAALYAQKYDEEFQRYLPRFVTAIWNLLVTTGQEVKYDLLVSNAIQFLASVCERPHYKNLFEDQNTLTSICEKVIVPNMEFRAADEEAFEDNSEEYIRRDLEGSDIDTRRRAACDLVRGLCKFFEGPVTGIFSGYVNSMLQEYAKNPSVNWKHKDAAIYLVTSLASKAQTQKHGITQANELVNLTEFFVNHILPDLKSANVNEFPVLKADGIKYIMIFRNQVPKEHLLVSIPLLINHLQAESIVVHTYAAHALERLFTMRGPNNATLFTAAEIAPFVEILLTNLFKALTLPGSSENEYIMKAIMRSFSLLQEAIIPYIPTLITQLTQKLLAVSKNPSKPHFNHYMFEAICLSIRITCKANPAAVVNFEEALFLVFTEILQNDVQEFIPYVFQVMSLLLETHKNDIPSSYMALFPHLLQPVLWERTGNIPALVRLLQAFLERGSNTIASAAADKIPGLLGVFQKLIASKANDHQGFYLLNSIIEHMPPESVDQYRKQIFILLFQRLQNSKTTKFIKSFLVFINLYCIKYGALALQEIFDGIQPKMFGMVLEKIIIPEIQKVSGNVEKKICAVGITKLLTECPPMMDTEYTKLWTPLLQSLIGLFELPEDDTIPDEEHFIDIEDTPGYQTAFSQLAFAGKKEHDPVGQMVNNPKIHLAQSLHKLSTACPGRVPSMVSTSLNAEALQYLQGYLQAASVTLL
inactive: [1] 0.008 | crizotinib -0.063 | [2] 0.083 | [3] -0.067 | duvelisib 0.01 | gandotinib -0.174 | tozasertib 0.066 | [4] 0.024 | doramapimod -0.027 | ispinesib -0.003

CSNK2A1 (UniProt P68400)
inactive: [1] 0.055 | crizotinib -0.04 | [2] 0.016 | [3] -0.17 | duvelisib 0.01 | gandotinib 0.043 | tozasertib -0.004 | [4] 0.005 | doramapimod -0.022 | ispinesib 0.029

CPD (UniProt O75976)
active: crizotinib -0.294
inactive: [1] 0 | [2] 0.002 | [3] 0.019 | duvelisib 0.036 | gandotinib 0.033 | tozasertib -0.036 | [4] -0.01 | doramapimod 0.028 | ispinesib -0.174

CNOT1 (UniProt A5YKK6)
inactive: [1] 0.006 | crizotinib -0.087 | [2] -0.034 | [3] 0.033 | duvelisib 0.013 | gandotinib -0.043 | tozasertib 0.045 | [4] 0.076 | doramapimod -0.025 | ispinesib -0.038

CALB1 (UniProt P05937)
Sequence of UniProt P05937 (P05937 whole entry, looked up): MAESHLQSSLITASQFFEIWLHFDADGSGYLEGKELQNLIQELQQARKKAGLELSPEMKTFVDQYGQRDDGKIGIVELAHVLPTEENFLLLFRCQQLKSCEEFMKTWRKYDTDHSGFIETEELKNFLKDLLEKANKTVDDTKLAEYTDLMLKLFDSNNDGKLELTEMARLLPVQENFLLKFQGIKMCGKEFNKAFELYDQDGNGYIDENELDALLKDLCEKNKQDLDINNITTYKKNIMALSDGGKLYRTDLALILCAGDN
inactive: [1] 0.033 | crizotinib -0.166 | [2] 0.015 | [3] -0.039 | duvelisib -0.031 | gandotinib -0.038 | tozasertib 0.022 | [4] 0.017 | doramapimod -0.006 | ispinesib -0.105

CCNK isoform 4 (UniProt O75909)
active: gandotinib 0.324
inactive: [1] -0.014 | crizotinib -0.023 | [2] 0.073 | [3] -0.042 | duvelisib -0.06 | tozasertib 0.157 | [4] 0.016 | doramapimod 0.157 | ispinesib 0.03

CDK8 (UniProt P49336)
Sequence of UniProt P49336 (P49336 whole entry, looked up): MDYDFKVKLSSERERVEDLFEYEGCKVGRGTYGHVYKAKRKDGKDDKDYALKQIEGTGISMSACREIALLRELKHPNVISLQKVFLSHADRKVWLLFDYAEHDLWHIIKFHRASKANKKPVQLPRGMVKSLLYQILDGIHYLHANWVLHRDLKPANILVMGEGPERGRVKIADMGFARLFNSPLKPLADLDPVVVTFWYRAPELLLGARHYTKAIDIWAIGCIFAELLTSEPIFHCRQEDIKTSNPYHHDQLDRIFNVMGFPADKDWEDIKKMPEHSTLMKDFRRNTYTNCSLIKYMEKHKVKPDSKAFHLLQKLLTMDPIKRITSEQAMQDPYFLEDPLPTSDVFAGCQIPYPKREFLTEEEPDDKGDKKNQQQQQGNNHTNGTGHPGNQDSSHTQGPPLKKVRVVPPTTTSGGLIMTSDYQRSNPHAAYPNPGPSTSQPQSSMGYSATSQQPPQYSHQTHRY
inactive: [1] -0.049 | crizotinib -0.029 | [2] 0.033 | [3] 0.248 | duvelisib -0.071 | gandotinib -0.13 | tozasertib -0.199 | [4] 0.155 | ispinesib 0.031
active: doramapimod 0.425

CES2 isoform 4 (UniProt O00748)
inactive: [1] 0.162 | crizotinib 0.154 | [2] 0.03 | [3] -0.079 | duvelisib 0.019 | gandotinib 0.048 | tozasertib -0.093 | [4] -0.188 | doramapimod 0.144 | ispinesib -0.047

CNOT7 (UniProt Q9UIV1)
Sequence of UniProt Q9UIV1 (Q9UIV1 whole entry, looked up): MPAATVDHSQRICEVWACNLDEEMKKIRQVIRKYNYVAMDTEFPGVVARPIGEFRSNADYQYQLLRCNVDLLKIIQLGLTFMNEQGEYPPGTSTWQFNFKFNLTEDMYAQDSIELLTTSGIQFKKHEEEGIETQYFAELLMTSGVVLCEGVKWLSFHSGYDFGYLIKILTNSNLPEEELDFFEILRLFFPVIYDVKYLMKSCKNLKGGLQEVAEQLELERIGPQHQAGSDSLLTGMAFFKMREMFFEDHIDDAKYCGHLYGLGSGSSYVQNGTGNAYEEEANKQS
inactive: [1] -0.052 | crizotinib -0.097 | [2] 0.043 | [3] 0.219 | duvelisib 0.069 | gandotinib -0.003 | tozasertib -0.007 | [4] 0.022 | doramapimod 0.07 | ispinesib -0.072

C4A (UniProt P0C0L4)
inactive: [1] -0.096 | crizotinib 0.065 | [2] 0.088 | [3] 0.056 | duvelisib 0.026 | gandotinib -0.375 | tozasertib -0.056 | [4] 0.008 | doramapimod -0.153 | ispinesib -0.155

CCNB1 (UniProt P14635)
inactive: [1] -0.002 | crizotinib -0.021 | [2] -0.044 | [3] -0.024 | duvelisib 0.06 | gandotinib -0.004 | tozasertib -0.042 | [4] -0.025 | doramapimod -0.011 | ispinesib 0.043

C15orf41 (UniProt Q9Y2V0)
inactive: [1] 0.057 | crizotinib -0.01 | [2] 0.074 | [3] 0.023 | duvelisib 0.003 | gandotinib -0.027 | tozasertib 0.1 | [4] -0.004 | doramapimod 0.08 | ispinesib -0.2

CIR1 (UniProt Q86X95)
active: [3] 0.544
inactive: [1] -0.039 | crizotinib 0.03 | [2] -0.187 | duvelisib -0.114 | gandotinib 0.295 | tozasertib 0 | [4] 0.015 | doramapimod 0.092 | ispinesib -0.063

CDC123 (UniProt O75794)
inactive: [1] -0.001 | [2] 0.074 | [3] -0.032 | duvelisib 0.159 | gandotinib 0.044 | tozasertib -0.049 | [4] 0.115 | doramapimod 0.003 | ispinesib 0.013
active: crizotinib -0.246

CAVIN1 (UniProt Q6NZI2)
inactive: [1] -0.023 | crizotinib -0.046 | [2] -0.34 | [3] 0.174 | duvelisib -0.131 | gandotinib 0.145 | tozasertib 0.058 | [4] 0.06 | doramapimod 0.135 | ispinesib 0.067

CIT isoform 4 (UniProt O14578)
Sequence of UniProt O14578 (O14578 whole entry, looked up): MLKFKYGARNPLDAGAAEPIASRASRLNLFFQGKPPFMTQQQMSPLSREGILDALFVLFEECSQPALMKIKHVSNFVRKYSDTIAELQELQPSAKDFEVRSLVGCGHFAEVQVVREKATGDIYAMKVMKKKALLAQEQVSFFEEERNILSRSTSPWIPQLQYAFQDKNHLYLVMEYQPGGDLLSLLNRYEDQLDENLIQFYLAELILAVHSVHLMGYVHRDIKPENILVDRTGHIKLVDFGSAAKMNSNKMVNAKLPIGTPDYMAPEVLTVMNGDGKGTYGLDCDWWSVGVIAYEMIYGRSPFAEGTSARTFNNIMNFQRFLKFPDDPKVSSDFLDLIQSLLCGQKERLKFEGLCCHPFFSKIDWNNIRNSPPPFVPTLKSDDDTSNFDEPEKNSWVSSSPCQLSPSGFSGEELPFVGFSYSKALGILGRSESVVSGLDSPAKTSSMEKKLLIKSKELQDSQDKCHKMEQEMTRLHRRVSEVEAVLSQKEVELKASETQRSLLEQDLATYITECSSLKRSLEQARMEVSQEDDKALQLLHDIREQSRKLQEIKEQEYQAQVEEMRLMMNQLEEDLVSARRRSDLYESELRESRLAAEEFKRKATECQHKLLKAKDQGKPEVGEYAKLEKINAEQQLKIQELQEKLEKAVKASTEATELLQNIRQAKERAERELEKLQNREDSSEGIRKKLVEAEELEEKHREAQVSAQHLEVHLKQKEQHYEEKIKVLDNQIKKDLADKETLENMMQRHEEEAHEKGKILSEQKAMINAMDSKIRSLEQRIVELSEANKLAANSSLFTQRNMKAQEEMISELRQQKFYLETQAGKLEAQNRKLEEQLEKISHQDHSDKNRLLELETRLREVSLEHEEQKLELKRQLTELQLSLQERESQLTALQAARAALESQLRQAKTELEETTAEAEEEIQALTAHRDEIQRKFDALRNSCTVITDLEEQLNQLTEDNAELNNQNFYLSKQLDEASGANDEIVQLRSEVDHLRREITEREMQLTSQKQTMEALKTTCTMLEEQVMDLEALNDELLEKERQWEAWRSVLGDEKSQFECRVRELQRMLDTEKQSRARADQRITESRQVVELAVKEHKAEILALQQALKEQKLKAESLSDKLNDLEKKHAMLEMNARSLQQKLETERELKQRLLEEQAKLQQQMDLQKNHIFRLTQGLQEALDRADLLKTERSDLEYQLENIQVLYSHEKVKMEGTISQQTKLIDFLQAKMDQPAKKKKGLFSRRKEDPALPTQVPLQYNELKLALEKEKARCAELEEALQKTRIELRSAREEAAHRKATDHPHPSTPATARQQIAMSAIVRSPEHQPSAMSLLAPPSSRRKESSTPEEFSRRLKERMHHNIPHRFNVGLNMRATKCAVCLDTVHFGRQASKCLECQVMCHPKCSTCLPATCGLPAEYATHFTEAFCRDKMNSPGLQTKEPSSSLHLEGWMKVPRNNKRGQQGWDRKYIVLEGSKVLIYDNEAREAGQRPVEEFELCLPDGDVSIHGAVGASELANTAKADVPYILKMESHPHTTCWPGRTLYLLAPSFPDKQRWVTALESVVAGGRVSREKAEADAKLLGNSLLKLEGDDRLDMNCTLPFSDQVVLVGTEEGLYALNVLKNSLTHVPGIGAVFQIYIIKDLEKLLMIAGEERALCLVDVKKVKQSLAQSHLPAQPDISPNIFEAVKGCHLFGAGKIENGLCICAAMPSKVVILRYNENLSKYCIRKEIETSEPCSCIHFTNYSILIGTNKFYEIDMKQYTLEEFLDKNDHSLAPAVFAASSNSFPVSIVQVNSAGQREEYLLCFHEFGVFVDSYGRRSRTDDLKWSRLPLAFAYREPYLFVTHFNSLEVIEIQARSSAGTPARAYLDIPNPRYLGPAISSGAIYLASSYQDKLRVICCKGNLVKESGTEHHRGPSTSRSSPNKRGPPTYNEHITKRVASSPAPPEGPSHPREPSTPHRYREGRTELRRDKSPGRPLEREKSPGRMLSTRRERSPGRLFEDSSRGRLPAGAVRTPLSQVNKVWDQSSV
inactive: [1] -0.023 | crizotinib -0.077 | [2] -0.013 | [3] 0.08 | duvelisib 0.064 | gandotinib -0.001 | tozasertib 0.093 | [4] -0.033 | doramapimod 0.026 | ispinesib 0.072

C16orf58 (UniProt Q96GQ5)
inactive: [1] 0.011 | crizotinib -0.057 | [2] 0.126 | [3] 0 | duvelisib 0.044 | gandotinib -0.08 | tozasertib -0.028 | [4] -0.035 | doramapimod 0.006
active: ispinesib -0.309

CCZ1 (UniProt P86791)
active: crizotinib -0.278
inactive: [1] 0.022 | [2] 0.009 | [3] 0.005 | duvelisib -0.053 | gandotinib -0.081 | tozasertib -0.039 | [4] 0.006 | doramapimod -0.036 | ispinesib -0.162

CLUH, A0A494C0R8
active: crizotinib -0.575 | duvelisib 0.646
inactive: [1] 0.055 | [2] 0.205 | [3] 0.037 | gandotinib -0.214 | tozasertib -0.11 | [4] -0.031 | doramapimod 0.113 | ispinesib -0.028

COPS3 (UniProt Q9UNS2)
inactive: [1] 0.018 | crizotinib 0.003 | [2] 0.047 | [3] -0.023 | duvelisib -0.003 | gandotinib -0.087 | tozasertib 0 | [4] -0.006 | doramapimod -0.015 | ispinesib 0.024

CPT1A (UniProt P50416)
active: crizotinib 0.546
inactive: [1] 0.043 | [2] 0.02 | [3] 0.047 | duvelisib 0.022 | gandotinib 0.211 | tozasertib 0.161 | [4] 0.079 | doramapimod 0.012 | ispinesib 0.322

CPSF3 (UniProt Q9UKF6)
inactive: [1] -0.004 | crizotinib 0.01 | [2] 0.013 | [3] -0.006 | duvelisib 0.011 | gandotinib -0.052 | tozasertib 0.117 | [4] 0.031 | doramapimod 0 | ispinesib -0.003

CNOT2 (UniProt Q9NZN8)
inactive: [1] 0.028 | crizotinib -0.019 | [2] 0.038 | [3] 0.046 | duvelisib -0.021 | gandotinib -0.045 | tozasertib -0.006 | [4] 0.077 | doramapimod -0.012 | ispinesib -0.02

CCDC167 (UniProt Q9P0B6)
Sequence of UniProt Q9P0B6 (Q9P0B6 whole entry, looked up): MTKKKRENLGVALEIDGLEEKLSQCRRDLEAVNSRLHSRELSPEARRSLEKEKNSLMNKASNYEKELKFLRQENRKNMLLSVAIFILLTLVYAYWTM
active: ispinesib -0.344
inactive: [1] -0.08 | crizotinib 0.025 | [2] 0.071 | [3] 0.135 | duvelisib 0.263 | gandotinib 0.181 | tozasertib -0.121 | [4] -0.214 | doramapimod 0.034

CA8 (UniProt P35219)
inactive: [1] 0.003 | crizotinib -0.008 | [2] 0.117 | [3] -0.06 | duvelisib 0.1 | gandotinib -0.064 | tozasertib 0.122 | [4] 0.096 | doramapimod -0.066 | ispinesib 0.103

CASP2 (UniProt P42575)
Sequence of UniProt P42575 (P42575 whole entry, looked up): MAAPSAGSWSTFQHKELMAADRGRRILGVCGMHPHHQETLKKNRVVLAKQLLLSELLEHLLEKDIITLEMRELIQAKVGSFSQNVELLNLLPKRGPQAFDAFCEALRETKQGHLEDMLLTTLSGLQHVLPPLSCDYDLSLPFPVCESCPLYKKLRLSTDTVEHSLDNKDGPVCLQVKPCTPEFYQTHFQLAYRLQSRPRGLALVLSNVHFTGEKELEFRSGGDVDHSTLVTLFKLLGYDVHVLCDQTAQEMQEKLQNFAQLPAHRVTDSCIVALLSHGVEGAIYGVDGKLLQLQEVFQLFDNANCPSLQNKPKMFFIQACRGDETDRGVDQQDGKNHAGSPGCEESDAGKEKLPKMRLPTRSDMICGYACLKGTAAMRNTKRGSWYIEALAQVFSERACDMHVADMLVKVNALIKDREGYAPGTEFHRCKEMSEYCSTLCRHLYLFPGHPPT
inactive: [1] 0.004 | crizotinib -0.062 | [2] 0.023 | [3] -0.002 | duvelisib 0.061 | gandotinib -0.071 | tozasertib 0.083 | [4] 0.05 | doramapimod 0.077 | ispinesib 0.039
